# Measured values as given in PubChem BioAssay (NCATS).
# Records with an inconclusive call do not appear. Entries that show only a call come without a potency. Calls of active or inactive are those of the source. Calls follow the shape of the dose curve; as a rule, active = well fitted curve in the direction sought with a large enough effect; inconclusive = small, poorly fitted or top-dose-only effect, or another doubt; inactive = no such curve, though single readings can be large; an effect the other way counts as inactive or inconclusive.
# What was measured:
# [1] = qHTS of pediatric cancer cell lines to identify multiple opportunities for drug repurposing: Primary screen for TC32 cells (AID 1347089); also: nearly all actives have a fitted effect of over 60% in size
# Method in brief: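 Luminescent CellTiter-Glo read-out of metabolically active TC32 cells after 48 h compound exposure. Primary: MIPE 11-point, 0.78 nM–46 µM; NPC 8-point, 0.59 nM–46 µM. Confirmatory: 11-point dilutions.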
# [2] = qHTS of pediatric cancer cell lines to identify multiple opportunities for drug repurposing: Primary screen for DAOY cells (AID 1347090); also: nearly all actives have a fitted effect of over 55% in size; also: potency is read from the fitted curve at half-maximal effect
# Method in brief: (§1)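 Cell viability, CellTiter-Glo luminescence; 500-1,000 cells/well, 8- or 11-point titration, 48 h compound exposure at 37 degrees C, 5% CO2. Controls: DMSO neutral, bortezomib 2.3 µM final as positive.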
# [3] = qHTS of pediatric cancer cell lines to identify multiple opportunities for drug repurposing: Primary screen for SJ-GBM2 cells (AID 1347091); also: potency is read from the fitted curve at half-maximal effect
# Method in brief: as §1
# [4] = qHTS of pediatric cancer cell lines to identify multiple opportunities for drug repurposing: Primary screen for A673 cells (AID 1347092); also: nearly all actives have a fitted effect of over 45% in size
# Method in brief: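 A673 cells (500-1,000 cells/well in growth media) were pre-incubated 5 h at 37 degrees C, then exposed to compounds for 48 h. Viability was read as CellTiter-Glo luminescence; concentration-response curves came directly from the primary screen.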
# [5] = qHTS of pediatric cancer cell lines to identify multiple opportunities for drug repurposing: Primary screen for SK-N-MC cells (AID 1347093); also: potency is read from the fitted curve at half-maximal effect
# Method in brief: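 Metabolically active cells were quantified by ATP-dependent luminescence (CellTiter-Glo, 15 min at room temperature) following 48 h treatment. Cells had been plated at 500-1,000 per well and settled for 5 h beforehand.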
# [6] = qHTS of pediatric cancer cell lines to identify multiple opportunities for drug repurposing: Primary screen for BT-37 cells (AID 1347094); also: series mostly up to about 57 µM
# Method in brief: (§2)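 Quantitative HTS format: each compound titrated (MIPE 11 points from 0.78 nM, NPC 8 points from 0.59 nM) onto cells plated 5 hours earlier. After 48 h at 37 degrees C, CellTiter-Glo luminescence was recorded.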
# [7] = qHTS of pediatric cancer cell lines to identify multiple opportunities for drug repurposing: Primary screen for U-2 OS cells (AID 1347096); also: nearly all actives have a fitted effect of over 50% in size
# Method in brief: (§3)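 Cells (500-1,000/well) rested 5 h, then received compounds for 48 h; metabolically active cells were measured by CellTiter-Glo luminescence. Final concentrations spanned up to 46 µM (MIPE, 11-point) or 0.59 nM-46 µM (NPC, 8-point) in primary screens, 11-point in follow-ups.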
# [8] = qHTS of pediatric cancer cell lines to identify multiple opportunities for drug repurposing: Primary screen for Saos-2 cells (AID 1347097); also: nearly all actives have a fitted effect of over 40% in size; also: potency is read from the fitted curve at half-maximal effect
# Method in brief: as §2
# [9] = qHTS of pediatric cancer cell lines to identify multiple opportunities for drug repurposing: Primary screen for SK-N-SH cells (AID 1347098); also: nearly all actives have a fitted effect of over 65% in size; also: potency is read from the fitted curve at half-maximal effect
# Method in brief: as §3
# [10] = qHTS of pediatric cancer cell lines to identify multiple opportunities for drug repurposing: Primary screen for NB1643 cells (AID 1347099); also: nearly all actives have a fitted effect of over 50% in size; also: potency is read from the fitted curve at half-maximal effect
# Method in brief: as §2
# [11] = qHTS of pediatric cancer cell lines to identify multiple opportunities for drug repurposing: Primary screen for LAN-5 cells (AID 1347100)
# Method in brief: as §3
# [12] = qHTS of pediatric cancer cell lines to identify multiple opportunities for drug repurposing: Primary screen for BT-12 cells (AID 1347101); also: nearly all actives have a fitted effect of over 25% in size; also: potency is read from the fitted curve at half-maximal effect
# Method in brief: as §3
# [13] = qHTS of pediatric cancer cell lines to identify multiple opportunities for drug repurposing: Primary screen for Rh18 cells (AID 1347102); also: nearly all actives have a fitted effect of over 65% in size
# Method in brief: as §3
# [14] = qHTS of pediatric cancer cell lines to identify multiple opportunities for drug repurposing: Primary screen for OHS-50 cells (AID 1347103); also: nearly all actives have a fitted effect of over 40% in size
# Method in brief: as §3
# [15] = qHTS of pediatric cancer cell lines to identify multiple opportunities for drug repurposing: Primary screen for RD cells (AID 1347104); also: nearly all actives have a fitted effect of over 55% in size; also: potency is read from the fitted curve at half-maximal effect
# Method in brief: as §2
# [16] = qHTS of pediatric cancer cell lines to identify multiple opportunities for drug repurposing: Primary screen for NB-EBc1 cells (AID 1347095)
# Method in brief: as §2
Compound,Potency [1],Potency [2],Potency [3],Potency [4],Potency [5],Potency [6],Potency [7],Potency [8],Potency [9],Potency [10],Potency [11],Potency [12],Potency [13],Potency [14],Potency [15],Potency [16]
NCCC(O)(P(=O)(O)O)P(=O)(O)O,inactive,inactive,inactive,inactive,inactive,inactive,inactive,inactive,inactive,inactive,inactive,inactive,inactive,inactive,inactive,–
CCCCc1nc(Cl)c(CO)n1Cc1ccc(-c2ccccc2-c2nn[nH]n2)cc1,inactive,inactive,inactive,inactive,–,inactive,inactive,inactive,inactive,inactive,inactive,inactive,–,inactive,inactive,inactive
CCN1CCCC1=O,inactive,inactive,inactive,inactive,–,inactive,inactive,inactive,inactive,inactive,inactive,inactive,inactive,–,inactive,inactive
CCN(CC)C(=O)N1CCN(C)CC1,inactive,inactive,inactive,inactive,inactive,inactive,inactive,inactive,inactive,inactive,inactive,inactive,inactive,inactive,inactive,–
NC(=O)CC[C@@H]1NC(=O)[C@H](Cc2ccccc2)NC(=O)[C@H](Cc2ccc(O)cc2)NC(=O)CCSSC[C@@H](C(=O)N2CCC[C@H]2C(=O)N[C@@H](CCCN=C(N)N)C(=O)NCC(N)=O)NC(=O)[C@H](CC(N)=O)NC1=O,inactive,inactive,inactive,inactive,–,inactive,–,inactive,inactive,inactive,inactive,inactive,inactive,inactive,inactive,inactive
Cc1nc2n(c(=O)c1CCN1CCC(c3noc4cc(F)ccc34)CC1)CCC[C@H]2O,inactive,inactive,inactive,inactive,–,inactive,–,inactive,inactive,inactive,inactive,inactive,inactive,inactive,inactive,inactive
COc1c2occc2c(OC)c2c(=O)cc(C)oc12,inactive,inactive,inactive,inactive,inactive,inactive,inactive,inactive,inactive,inactive,inactive,inactive,inactive,–,inactive,–
CC(=O)CC(c1ccc([N+](=O)[O-])cc1)c1c(O)c2ccccc2oc1=O (stereo not drawn),inactive,inactive,inactive,inactive,inactive,inactive,inactive,inactive,inactive,inactive,inactive,inactive,inactive,–,inactive,–
C[C@@H]1C[C@H]2[C@@H]3C[C@H](F)C4=CC(=O)C(Cl)=C[C@]4(C)[C@@]3(F)[C@@H](O)C[C@]2(C)[C@@]1(O)C(=O)CO,inactive,inactive,inactive,inactive,inactive,inactive,–,inactive,inactive,inactive,inactive,inactive,inactive,–,inactive,–
CC(C)N=C(N)/N=C(\N)Nc1ccc(Cl)cc1,inactive,inactive,inactive,–,–,inactive,–,–,–,inactive,inactive,–,–,–,–,inactive
CCCCCCCCCCCCCCCCOP(=O)([O-])OCC[N+](C)(C)C,inactive,inactive,8.41 µM (active),–,6.68 µM (active),inactive,inactive,inactive,13.7 µM (active),–,–,inactive,inactive,–,–,–
Cc1c(C)n(CCN(C)C)c2ccc(C(=O)OCCN(C)C)cc12,inactive,inactive,inactive,–,–,inactive,inactive,inactive,–,inactive,inactive,–,inactive,inactive,inactive,–
Cc1ccc(O)c2ncccc12,inactive,3.35 µM (active),inactive,–,2.99 µM (active),–,–,21.1 µM (active),7.7 µM (active),2.37 µM (active),–,11 µM (active),–,–,8.41 µM (active),–
CC1=C(C(=O)O)N2C(=O)[C@@H](NC(=O)[C@H](N)c3ccc(O)cc3)[C@H]2SC1,inactive,inactive,inactive,–,–,inactive,–,inactive,–,inactive,inactive,inactive,inactive,–,inactive,inactive
Cc1cc(N)c2cc(NC(=O)Nc3ccc4nc(C)cc(N)c4c3)ccc2n1,inactive,inactive,inactive,–,inactive,inactive,–,inactive,–,–,inactive,inactive,inactive,inactive,–,inactive
OC[C@H]1O[C@H](O[C@]2(CCl)O[C@H](CCl)[C@@H](O)[C@@H]2O)[C@H](O)[C@@H](O)[C@H]1Cl,inactive,inactive,inactive,–,–,inactive,inactive,inactive,inactive,inactive,inactive,inactive,inactive,inactive,inactive,inactive
Oc1cc(O)c2c(c1)O[C@H](c1ccc(O)c(O)c1)[C@H](O)C2,inactive,inactive,inactive,–,inactive,inactive,inactive,inactive,–,inactive,inactive,inactive,inactive,inactive,inactive,–
c1ccc(OCc2ccc(CCCN3CCOCC3)cc2)cc1,inactive,inactive,inactive,–,inactive,inactive,inactive,inactive,–,inactive,–,–,inactive,–,inactive,–
C[C@@H](CN(C)C)CN1c2ccccc2Sc2ccccc21,inactive,inactive,inactive,–,inactive,–,inactive,–,–,inactive,inactive,–,–,–,–,inactive
CCOC(=O)n1ccn(C)c1=S,inactive,inactive,inactive,–,–,inactive,inactive,inactive,inactive,inactive,inactive,inactive,–,inactive,inactive,inactive
O=C1OCCN1/N=C/c1ccc([N+](=O)[O-])o1,inactive,inactive,inactive,–,inactive,inactive,inactive,inactive,–,inactive,inactive,inactive,inactive,inactive,inactive,inactive
